High-throughput results as filed in PubChem.
FBW7 activator: human FBW7 E3 ligase activation, primary screen | Q969H0 | AlphaScreen FBW7–phospho-cyclin E peptide binding, activator screen | normalized activity (activation), % at 26.1 µM | 650,000 tested, 0.13% active | AID 1259310; in the data active means normalized activity above about 1.9%;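 further: purified mutant Fbw7 with reduced substrate affinity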
GPR151 activ: activates the human receptor GPR151 | PathHunter beta-arrestin GPR151 cells, luminescence | 650,000 tested, 1% active | activation, % at 11.2 µM; in the data active means activation above about 4.9%;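 further: 0% = median of compound wells and 100% = cells with positive control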
TEAD-YAP block: TEAD-YAP interaction inhibition | HEK-TIYL cells, TEAD-Gal4/YAP UAS-luciferase luminescence | inhibition, % at 9.12 µM | 640,000 tested, 1.4% active | AID 1259422; in the data active means inhibition above about 32%;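 further: 0% = median of test compound wells and 100% = reference inhibitor wells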
MITF inh: inhibitors of human MITF; AlphaScreen MITF homodimerization, bead proximity signal; O75030; 650,000 tested, 0.91% active; inhibition, % at 2.6 µM; in the data active means inhibition above about 50%;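 further: 0% = vehicle wells with protein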
GPR151 confirm: human GPR151 activation, confirmation screen | 6,700 tested, under 10 active | activation, % at 11.2 µM | GPR151 PathHunter beta-arrestin cells, luminescence, 90 min; % of EA-reagent control over plate median | shares compounds with GPR151 activ;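 active means mean percent activation across replicates above the confirmation screen cutoff of 4.91%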
GPR119 counter: counter-screen for GPR151 activators: effect on human GPR119 | activation, % at 11.2 µM | 6,700 tested, 0.3% active | shares compounds with GPR151 activ | GPR119 PathHunter beta-arrestin cells, luminescence, 90 min; 0 = compound-well median, 100 = enzyme-acceptor control;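 active means mean percent activation in the counterscreen above 29.09%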;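 further: counterscreen on off-target GPR119 to flag nonselective hits from the GPR151 activator screen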
Target sequence (Q8TDV5 whole entry, looked up): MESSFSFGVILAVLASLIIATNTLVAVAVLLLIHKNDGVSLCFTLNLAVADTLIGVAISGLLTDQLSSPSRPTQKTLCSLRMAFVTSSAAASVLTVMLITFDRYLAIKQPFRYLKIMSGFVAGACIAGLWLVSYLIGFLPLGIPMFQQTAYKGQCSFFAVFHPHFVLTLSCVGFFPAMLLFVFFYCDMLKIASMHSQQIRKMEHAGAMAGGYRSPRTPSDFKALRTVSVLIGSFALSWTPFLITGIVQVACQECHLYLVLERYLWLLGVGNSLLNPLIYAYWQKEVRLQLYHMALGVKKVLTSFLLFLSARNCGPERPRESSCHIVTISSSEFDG
Active calls of the source: *; . = not tested or not shown; ! = repeats disagree. This is a sample that favours compounds with a hit; in the whole collection about 3.5% have one here.

SMILES | FBW7 activator | GPR151 activ | TEAD-YAP block | MITF inh | GPR151 confirm | GPR119 counter
CC1CCCCN1C(=O)Cn1c(=O)n(-c2ccc(F)cc2)c(=O)c2sccc21 (stereo not drawn) | 0 | 5.2* | 8 | -2 | 0 | -5
CCCS(=O)(=O)N1CC(=O)N(c2ccccc2OC)C(C)(C(=O)NC2CCCC2)C1 (stereo not drawn) | 0 | 6.0* | -2 | 4 | 0 | -11
CCC(=O)Nc1sc2c(c1C(=O)Nc1ccccc1C(=O)OC)CCC(C(C)(C)C)C2 (stereo not drawn) | 0 | 5.2* | -1 | 1 | -1 | -12
CCCNC(=O)c1cnn2c(C)c(Cc3ccccc3C)c(C)nc12 | 0 | 0 | 5 | 5 | . | .
OCC1CCN(C2CCCN(Cc3ccc4nsnc4c3)C2)CC1 (stereo not drawn) | 0 | 2 | 4 | -2 | . | .
CCOc1ccccc1NC(=O)c1ccoc1C | 0 | 5.9* | 9 | 6 | 1 | -7
CCOc1ccc2[nH]c(=O)c(CN(CCN(C)C)C(=O)Nc3ccc(OC)cc3)cc2c1 | 0 | -1 | -9 | 9 | . | .
CCN(CC)C(=S)SCCC(=O)NC(=O)Nc1ccc(F)cc1 | -1 | 24* | 14 | 1 | -1 | -3
C=CCn1c(=O)c2c(nc3n(-c4cccc(Cl)c4)c(C)c(C)n23)n(C)c1=O | 0 | 6.3* | -5 | -1 | -1 | -3
CC(=O)Nc1ccc(NC(=O)C(Sc2ccccc2)c2ccccc2)cc1 (stereo not drawn) | 0 | 0 | -5 | -18 | . | .
Nc1cccnc1Br | 0 | -1 | -2 | 11 | . | .
CCCN(CCC)S(=O)(=O)c1ccc(NS(=O)(=O)c2ccc(F)cc2)cc1 | 0 | 6.1* | 6 | 3 | 0 | -14
CC1CCCC(NC(=O)c2ccc(CNS(=O)(=O)c3ccc(Cl)cc3)cc2)C1C (stereo not drawn) | 0 | -1 | 5 | -1 | . | .
O=C1CCCN1CCCNc1cc(N2CCC(N3CCOCC3)CC2)ncn1 | 0 | 8.5* | 7 | 0 | -1 | -14
COc1cccc2cc3c(=O)n(-c4ccccc4)nc-3oc12 | 0 | 10* | 13 | 7 | 1 | 1
CCCCCOC(=O)COc1ccc2c(=O)c(-c3ccc(Cl)cc3)coc2c1 | 0 | 0 | 5 | 2 | . | .
O=C(Nc1ccccc1)c1cc(N2CCN(c3ccccn3)CC2)nc2ccccc12 | 0 | 5.1* | 5 | 6 | 0 | 0
O=C(Nc1c2c(nn1-c1ccc([N+](=O)[O-])cc1)CSC2)c1ccc(S(=O)(=O)N2CCOCC2)cc1 | 0 | 1 | 8 | -10 | . | .
FC(F)(F)c1cc(-c2ccc(Cl)cc2)nc(NCCc2ccccc2)n1 | 1 | -1 | 4 | 8 | . | .
COc1ccc(-c2csc(N3N=C(C)C(N=Nc4ccc(NC(C)=O)cc4)C3=O)n2)cc1 (stereo not drawn) | 0 | 0 | 1 | 7 | . | .
Nc1ccc2nc(N)sc2c1 | 0 | -2 | 2 | 12 | . | .
COc1ccc(Cl)cc1NC(=O)CCc1nnc2ccc(N3CCN(C)CC3)nn12 | 0 | 5.1* | -2 | -11 | 0 | 2
COc1cccc(NC(=S)NCc2cccnc2)c1 | 0 | 6.1*! | 7 | 15 | -1 | 0
CCSc1ccc(NC(=O)c2ccccc2F)nn1 | 0 | -3 | -40 | 3 | . | .
O=C(NCC(c1ccc2c(c1)OCO2)N1CCN(c2ccccc2F)CC1)c1cnccn1 (stereo not drawn) | 0 | 5.5* | -23 | 15 | 1 | 6
SMILES | FBW7 activator | GPR151 activ | TEAD-YAP block | MITF inh | GPR151 confirm | GPR119 counter
COCCNC(=O)c1nn(C)c2c1CSc1ccccc1-2 | 0 | 6.7* | -31 | 2 | -1 | -9
CCc1ccccc1NC(=O)COc1ccc(C#N)cc1 | 1 | 7.5* | -6 | 15 | 1 | 4
COc1ccc(C2C(=O)N(C3CCCC3)CC(=O)N2Cc2cccs2)cc1 (stereo not drawn) | 0 | 11* | 2 | -2 | 1 | 14
CCOC(CNC(=O)c1ccc2cc[nH]c2c1)(OCC)c1ccncc1 | 0 | 7.3* | -6 | 5 | -1 | -2
COc1cccc(/C=N\NC(=O)Cn2c(-c3nonc3N)nc3ccccc32)c1O | 0 | -1 | 29 | 12 | . | .
C[C@H](O)[C@H]1NC(=O)[C@@H]2C[C@H](NC(=O)c3cnn(-c4ccccc4)c3C(F)(F)F)CN2C1=O | 0 | 1 | 6 | -3 | . | .
COc1ccccc1N1C(=O)NC2CC1(C)Oc1ccc(Br)cc12 (stereo not drawn) | 0 | 0 | 4 | 2 | . | .
C[C@H](CN)Oc1ncccc1C(=O)Nc1ccc2[nH]ncc2c1 | 0 | 5.7* | 1 | -9 | -1 | 4
Cc1ccc(-c2ccc3c(c2)CC(CNC(=O)CCc2ccco2)O3)nc1 (stereo not drawn) | 0 | 6.4* | -45 | -1 | 1 | 13
FC(F)(F)c1cccc(Nc2nc(-c3ccc(C4CCCCC4)cc3)cs2)c1 | 0 | 1 | 3 | -9 | . | .
Cc1ccc(OCCn2cncn2)c([N+](=O)[O-])c1 | 0 | 0 | -3 | -27 | . | .
COc1ccc(C(=O)/C=C/Nc2cccc([N+](=O)[O-])c2)cc1OC | 0 | 8.7*! | -36 | -1 | 0 | -9
Cc1cc(=O)[nH]c(-n2nc(C3CC3)cc2NC(=O)Cc2ccc(F)cc2)n1 | -1 | 0 | 18 | 20 | . | .
COCCn1c2c(c(=O)[nH]c1=O)C(c1ccc(Cl)cc1)C1=C(N2)c2ccccc2C1=O (stereo not drawn) | 0 | 0 | -3 | 14 | . | .
Cc1ccc(C(=O)O/N=C(\N)c2ccc(Cl)cc2)cc1[N+](=O)[O-] | 0 | -1 | 7 | 10 | . | .
COc1ccc(-c2nc(NCCN(C(C)C)C(C)C)nc(OC)n2)cn1 | 0 | 6.1* | -2 | 3 | 0 | -5
COc1ccc(Cc2nnc(Nc3ccccc3C)[nH]c2=O)cc1 | 0 | -1 | 7 | 12 | . | .
Cc1ccc(C)n1-c1ccc(Cl)cc1C(=O)O | -1 | 7.7* | 8 | 70* | -1 | -9
O=C(CCSc1ccccc1)Nc1nc2ccccc2s1 | 0 | 5.0* | -33 | 12 | 0 | 4
Cc1nc(OC(C)C)cc(N2CCN(C(=O)Nc3ccc(F)cc3F)CC2)n1 | 0 | -1 | -7 | 11 | . | .
CC(C)c1ccc(NC(=O)c2ccc(N3CCCCS3(=O)=O)cc2)cc1 | 0 | 0 | 7 | 23 | . | .
CCN(CC)C(=O)C1CCCN(c2nc(Nc3cc(OC)c(OC)c(OC)c3)c3ncn(C4CCCCC4)c3n2)C1 (stereo not drawn) | 0 | 12* | -13 | 17 | -1 | -12
COc1ccc(-c2csc(N(CC3CCCO3)C(=O)CCl)n2)cc1 (stereo not drawn) | 0 | 3 | -28 | -4 | . | .
CCCCCc1ccc(OCCOCCn2c[n+](C)c3ccccc32)c(CCCCC)c1 | 0 | 4.9* | 52* | -1 | 0 | -1
CCC(Sc1nc(Nc2ccc(F)cc2)c2ccccc2n1)C(=O)NCCCOC (stereo not drawn) | 0 | -1 | 6 | 4 | . | .
Cc1ccc(Nc2nc(Cl)c(Cl)c(SC(F)(F)F)c2Cl)cc1 | 0 | 2 | -3 | 10 | . | .
COc1cccc(CNC(=O)c2cc3cc(-c4cn[nH]c4)ccc3[nH]2)c1 | 0 | -1 | 5 | 3 | . | .
